Results filed as inconclusive are left out. Active and inactive are the calls of the source. Unless noted, the call rests on the fitted dose curve.
Legend:
[1] = Nuclear factor erythroid 2-related factor 2/antioxidant responsive element (Nrf2/ARE) small molecule agonists: qHTS cell viability counter screen in human keratinocytes (AID 1919968; active means well fitted curve in the direction sought with a large enough effect in the repeat runs; an effect the other way counts as inactive or inconclusive; further: nearly all actives have a fitted effect of over 55% in size)
Summary of the method: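 HaCaT ARE reporter line, 1,500 cells/well; 5 h settle, 37 C/5% CO2; cpd in DMSO pinned; 23 h exposure; CellTiter-Fluor, 1 h; fluorescence.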

[2] = Nuclear factor erythroid 2-related factor 2/antioxidant responsive element (Nrf2/ARE) small molecule agonists: luciferase reporter gene qHTS assay in human keratinocytes (AID 1919969); further: nearly all actives have a fitted effect of over 35% in size
[3] = target: Gonadotropin-releasing hormone receptor (Homo sapiens) (UniProt P30968); experiment: Human gonadotropin-releasing hormone receptor (GnRHR) small molecule agonists, calcium flux assay in GnRHR-HEK293 cells (AID 1920063); further: nearly all actives have a fitted effect of over 35% in size
Summary of the method: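 GnRHR-HEK293, 1500 cells/well, 18 h 37 C/5% CO2; Ca dye 1 h 37 C; cpd pinned (DMSO), agonist mode; kinetic FL 480/540, 3 min, 1 s reads; 15 conc, n=3.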

[4] = target: KiSS-1 receptor (Homo sapiens) (UniProt Q969F8); experiment: Human kisspeptin (KISS1R) small molecule agonists, calcium flux assay in KISS1R-HEK293 cells (AID 1920064; active means well fitted curve in the direction sought with a large enough effect in the repeat runs; an effect the other way counts as inactive or inconclusive)
Summary of the method: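 Stable human KISS1R HEK293 line; 18 h plating, 37 C/5% CO2; calcium dye 1 h 37 C; compound pin transfer; kinetic fluorescence Ex/Em 480/540, 3 min.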

[5] = G protein-coupled receptor (GPCR) small molecule agonists, calcium flux assay: HEK293 wild type cell line counter screen (AID 1920065)
Summary of the method: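 Kinetic fluorescence at Ex/Em 480/540, recorded every second over 3 min, served as the read-out after compound addition. Each compound was tested at 15 concentrations in triplicate on cells pre-loaded with calcium dye for 1 h.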

[6] = p53 small molecule agonists, cell-based qHTS assay with human liver microsomes (AID 1963577);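 further: p53 response element beta-lactamase reporter cells with liver microsomes plus NADPH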
Summary of the method: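 HLM-supplemented p53RE-bla reporter assay: 16 h compound exposure at 37 C, microsomes and NADPH each 0.5 mg/mL final, read by fluorescence intensity.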

[7] = p53 small molecule agonists, cell-based qHTS assay with rat liver microsomes (AID 1963578)
Summary of the method: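 Quantitative HTS of the Tox21 10K library: p53RE-bla cells, rat liver microsomes plus NADPH at 0.5 mg/mL final each, 16 h at 37 C, beta-lactamase fluorescence detection.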

[8] = p53 small molecule agonists, cell-based qHTS assay with human liver microsomes: qHTS cell viability counter screen (AID 1963579); further: nearly all actives have a fitted effect of over 45% in size
Summary of the method: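 Viability of p53RE-bla cells is measured as CellTiter-Glo luminescence following a 16 h, 37 C incubation with compound, liver microsomes from human donors and NADPH.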

[9] = p53 small molecule agonists, cell-based qHTS assay with rat liver microsomes: qHTS cell viability counter screen (AID 1963580); further: nearly all actives have a fitted effect of over 45% in size
Summary of the method: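 p53RE-bla HCT-116 cells were exposed 16 h at 37 C to compounds with rat liver microsomes (0.5 mg/mL) and NADPH (0.5 mg/mL). Viability was measured in the same wells as ATP content by CellTiter-Glo luminescence.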

[10] = p53 small molecule agonists, cell-based qHTS assay: qHTS cell viability counter screen (AID 1963581); further: nearly all actives have a fitted effect of over 45% in size
Summary of the method: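 HCT-116 p53RE-bla cells, 4,000/well, plated 5 h before compound pin transfer; 16 h at 37 C; bla substrate 2 h RT; then CellTiter-Glo, 30 min RT, luminescence.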

[11] = p53 small molecule agonists, cell-based qHTS assay (AID 1963582; active means well fitted activation curve with a large enough effect in the signal ratio in the repeat runs, not every such curve was filed as active; the % refers to the signal ratio)
Summary of the method: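 Reporter line: p53RE-bla. Pre-incubation 5 h, 37 C, 5% CO2; compound (DMSO, pin tool) 16 h, 37 C; B/G FRET substrate 2 h RT; fluorescence intensity read.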

[12] = target: 5-hydroxytryptamine receptor 2A (Homo sapiens) (UniProt P28223); experiment: 5-hydroxytryptamine receptor 2A (HTR2A) small molecule antagonists, cell-based qHTS assay (AID 1963586); further: nearly all actives have a fitted effect of over 45% in size
Summary of the method: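 Antagonist-mode intracellular calcium assay: DOI (4 nM) added after 5 min compound pre-incubation at room temperature to dye-loaded HTR2A-CHO cells. Fluorescence followed for 3 min, sampled every second.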

[13] = target: Muscarinic acetylcholine receptor M1 (Homo sapiens) (UniProt P11229); experiment: Cholinergic receptor muscarinic 1 (CHRM1) small molecule antagonists, cell-based qHTS assay (AID 1963588); further: nearly all actives have a fitted effect of over 40% in size
Summary of the method: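 CHRM1-CHO calcium-flux assay, antagonist mode. Cells were seeded 18 h, dye-loaded 1 h at 37 C and given compound for 5 min at RT, then acetylcholine was added at 50nM. FDSS fluorescence was read 3 min; 15 concentrations, three runs.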

[14] = target: Muscarinic acetylcholine receptor M1 (Homo sapiens) (UniProt P11229); experiment: Cholinergic receptor muscarinic 1 (CHRM1) small molecule agonists, cell-based qHTS assay (AID 1963589); further: nearly all actives have a fitted effect of over 35% in size
Summary of the method: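 Human M1 in stable CHO line; 18 h plating, 1 h dye load 37 C; cpd added (agonist mode); Ca2+ fluorescence kinetic read, 1 s intervals; 15 conc, 3 runs.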

[15] = cAMP Responsive Elements (CRE) small molecule antagonists, cell-based qHTS assay (AID 1963591; active means well fitted inhibition curve with a large enough effect in the signal ratio in the repeat runs, not every such curve was filed as active; the % refers to the signal ratio)
Summary of the method: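 Beta-lactamase reporter read by FRET substrate (LiveBLAzer B/G) after 2 h at room temperature. CRE-bla HEK293T cells had received compound plus 0.25 uM (final) NKH477 for 3 h at 37 °C.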

[16] = target: Beta-2 adrenergic receptor (Homo sapiens) (UniProt P07550); experiment: Adrenergic beta2 receptor (ADRB2) small molecule antagonists, cell-based qHTS assay (AID 1963592); further: series mostly up to about 92 µM; nearly all actives have a fitted effect of over 50% in size
Summary of the method: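 Cells (CHO, stable ADRB2 overexpression) incubated 18-20hr at 37C; compounds added from DMSO; agonist mix (1nM isoproterenol, 100uM IBMX, 25uM Ro-20-1724) added; 0.5hr RT; d2-cAMP and anti-cAMP-cryptate added; 1hr RT; 665/615 nm read.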

[17] = target: D(2) dopamine receptor (Homo sapiens) (UniProt P14416); experiment: Dopamine D2 receptor (DRD2) small molecule antagonists, cell-based qHTS assay (AID 1963595; active means well fitted inhibition curve with a large enough effect in the signal ratio in the repeat runs, with a control signal flat; the % refers to the signal ratio)
Summary of the method: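 Human DRD2 antagonist qHTS measuring cAMP by HTRF. The cells are exposed to compound for 10 min, then to NKH477 (200 nM) and quinpirole (12 nM) for 30 min at RT, with Ro20-1724 (0.1 mM) present throughout.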

[18] = target: 5-hydroxytryptamine receptor 2A (Homo sapiens) (UniProt P28223); experiment: 5-hydroxytryptamine receptor 2A (HTR2A) small molecule agonists, cell-based qHTS assay (AID 1963587); further: nearly all actives have a fitted effect of over 30% in size
Summary of the method: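 CHO cells stably expressing human HTR2A, plated 18 h, loaded with calcium dye 1 h at 37 C. Agonist mode: compounds added and intracellular calcium fluorescence recorded kinetically for 2 min at 1 sec intervals.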

[19] = target: D(2) dopamine receptor (Homo sapiens) (UniProt P14416); experiment: Dopamine D2 receptor (DRD2) small molecule agonists, cell-based qHTS assay (AID 1963594); further: nearly all actives have a fitted effect of over 35% in size
Summary of the method: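 HEK293 cells stably expressing human DRD2, pre-treated with PDE inhibitor Ro20-1724 (0.1 mM final) and compound 10 min at room temperature, then stimulated with NKH477 (200nM […]) for 30 min. cAMP read by HTRF (665/620 nm).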

[20] = target: Beta-2 adrenergic receptor (Homo sapiens) (UniProt P07550); experiment: Adrenergic beta2 receptor (ADRB2) small molecule agonists, cell-based qHTS assay (AID 1963593);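 further: CHO cells stably overexpressing human ADRB2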
Summary of the method: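 CHO cells stably over-expressing ADRB2 were plated overnight at 37C, then dosed with compounds plus a stimulation mix containing 100uM IBMX and 25uM Ro-20-1724 for 0.5hr at room temperature. cAMP was measured by HTRF competition, 1hr.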

Measured: Potency

Sequence of KiSS-1 receptor (Homo sapiens) (Q969F8 whole entry, looked up): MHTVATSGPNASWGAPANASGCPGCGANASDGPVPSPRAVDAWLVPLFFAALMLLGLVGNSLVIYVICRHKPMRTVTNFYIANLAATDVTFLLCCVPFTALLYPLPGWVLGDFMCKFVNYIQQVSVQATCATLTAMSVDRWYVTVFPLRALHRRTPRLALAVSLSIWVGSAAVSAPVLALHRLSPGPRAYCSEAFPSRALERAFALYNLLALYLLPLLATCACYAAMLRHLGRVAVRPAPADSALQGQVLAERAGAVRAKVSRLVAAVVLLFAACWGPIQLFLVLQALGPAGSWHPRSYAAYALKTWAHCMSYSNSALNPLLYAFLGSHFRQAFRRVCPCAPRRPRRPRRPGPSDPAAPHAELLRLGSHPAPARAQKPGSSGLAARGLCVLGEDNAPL
Sequence of 5-hydroxytryptamine receptor 2A (Homo sapiens) (P28223 whole entry, looked up): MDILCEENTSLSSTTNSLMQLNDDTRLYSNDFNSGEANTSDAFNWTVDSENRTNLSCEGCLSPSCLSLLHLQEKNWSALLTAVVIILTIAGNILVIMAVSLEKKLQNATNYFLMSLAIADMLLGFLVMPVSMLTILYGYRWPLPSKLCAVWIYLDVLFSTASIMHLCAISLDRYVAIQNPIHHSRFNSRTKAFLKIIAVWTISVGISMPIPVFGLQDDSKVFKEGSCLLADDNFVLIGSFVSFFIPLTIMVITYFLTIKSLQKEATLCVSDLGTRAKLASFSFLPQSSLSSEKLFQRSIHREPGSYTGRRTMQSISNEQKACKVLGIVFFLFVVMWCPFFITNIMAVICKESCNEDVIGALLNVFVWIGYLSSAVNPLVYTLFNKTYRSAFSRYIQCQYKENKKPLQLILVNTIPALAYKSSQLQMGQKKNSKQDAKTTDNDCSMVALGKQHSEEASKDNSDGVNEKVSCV
Sequence of Beta-2 adrenergic receptor (Homo sapiens) (P07550 whole entry, looked up): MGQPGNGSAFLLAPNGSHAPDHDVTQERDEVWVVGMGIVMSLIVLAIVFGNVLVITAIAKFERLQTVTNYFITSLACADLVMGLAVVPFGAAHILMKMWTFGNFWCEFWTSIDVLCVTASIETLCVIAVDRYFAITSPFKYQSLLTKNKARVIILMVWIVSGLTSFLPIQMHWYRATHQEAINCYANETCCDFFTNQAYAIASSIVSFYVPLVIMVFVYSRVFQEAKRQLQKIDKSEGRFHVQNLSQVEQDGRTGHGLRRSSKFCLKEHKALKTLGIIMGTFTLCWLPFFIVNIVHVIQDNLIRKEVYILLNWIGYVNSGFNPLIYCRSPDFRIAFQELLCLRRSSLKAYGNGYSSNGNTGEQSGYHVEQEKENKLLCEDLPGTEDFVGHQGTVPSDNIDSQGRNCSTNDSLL
Sequence of Gonadotropin-releasing hormone receptor (Homo sapiens) (P30968 whole entry, looked up): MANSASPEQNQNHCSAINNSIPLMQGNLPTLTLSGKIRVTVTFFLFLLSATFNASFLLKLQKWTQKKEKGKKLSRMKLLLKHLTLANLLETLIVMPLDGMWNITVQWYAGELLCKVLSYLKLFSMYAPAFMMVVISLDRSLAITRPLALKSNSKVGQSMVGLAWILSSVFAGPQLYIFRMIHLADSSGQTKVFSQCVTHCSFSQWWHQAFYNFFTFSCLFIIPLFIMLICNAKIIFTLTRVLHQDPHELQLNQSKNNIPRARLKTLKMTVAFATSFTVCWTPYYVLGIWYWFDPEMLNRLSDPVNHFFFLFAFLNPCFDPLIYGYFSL
Sequence of Muscarinic acetylcholine receptor M1 (Homo sapiens) (P11229 whole entry, looked up): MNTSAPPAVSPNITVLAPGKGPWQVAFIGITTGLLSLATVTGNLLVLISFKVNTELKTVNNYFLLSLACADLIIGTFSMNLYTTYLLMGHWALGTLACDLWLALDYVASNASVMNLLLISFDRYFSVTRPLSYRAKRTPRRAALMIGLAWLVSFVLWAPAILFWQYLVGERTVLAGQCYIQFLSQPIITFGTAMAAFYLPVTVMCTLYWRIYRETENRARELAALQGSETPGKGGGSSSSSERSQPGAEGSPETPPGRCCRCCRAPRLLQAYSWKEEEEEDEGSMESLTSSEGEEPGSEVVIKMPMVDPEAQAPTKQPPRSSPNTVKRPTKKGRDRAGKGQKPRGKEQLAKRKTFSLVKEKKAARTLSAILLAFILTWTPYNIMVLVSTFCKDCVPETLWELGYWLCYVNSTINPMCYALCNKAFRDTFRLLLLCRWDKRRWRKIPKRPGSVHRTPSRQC
Sequence of D(2) dopamine receptor (Homo sapiens) (P14416 whole entry, looked up): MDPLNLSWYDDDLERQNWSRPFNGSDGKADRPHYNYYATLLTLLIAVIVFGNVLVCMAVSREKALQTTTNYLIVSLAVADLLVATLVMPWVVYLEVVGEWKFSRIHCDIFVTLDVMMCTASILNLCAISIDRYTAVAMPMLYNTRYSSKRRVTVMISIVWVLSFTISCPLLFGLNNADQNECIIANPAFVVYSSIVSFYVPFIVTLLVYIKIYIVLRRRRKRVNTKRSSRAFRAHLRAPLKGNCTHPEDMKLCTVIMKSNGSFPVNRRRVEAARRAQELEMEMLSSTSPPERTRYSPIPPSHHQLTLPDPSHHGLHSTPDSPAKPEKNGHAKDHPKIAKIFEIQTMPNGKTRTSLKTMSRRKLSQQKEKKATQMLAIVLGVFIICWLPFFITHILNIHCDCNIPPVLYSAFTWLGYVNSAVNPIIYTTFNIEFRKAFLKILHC

CCc1occc(=O)c1O
inactive: [1] | [2] | [3] | [4] | [5] | [6] | [7] | [8] | [9] | [10] | [11] | [12] | [13] | [14] | [15] | [16] | [17]

CC(=O)N(O)CCCCCNC(=O)CCC(=O)N(O)CCCCCNC(=O)CCC(=O)N(O)CCCCCN
inactive: [1] | [2] | [3] | [4] | [5] | [6] | [7] | [8] | [9] | [10] | [11] | [12] | [18] | [14] | [16] | [19] | [17]

O=S(=O)(O)c1cc(O)c(O)c(S(=O)(=O)O)c1
inactive: [1] | [2] | [3] | [4] | [5] | [6] | [7] | [8] | [9] | [10] | [11] | [12] | [13] | [14] | [15] | [16] | [20] | [19] | [17]

CCN(CC#N)c1cccc(C)c1
inactive: [1] | [2] | [3] | [4] | [5] | [6] | [7] | [8] | [9] | [10] | [11] | [12] | [13] | [14] | [15] | [16] | [20] | [19] | [17]

CCC1CCCCC1
inactive: [1] | [2] | [3] | [4] | [5] | [6] | [7] | [8] | [9] | [10] | [11] | [18] | [13] | [14] | [15] | [16] | [20] | [19]

CCCCCCOC(=O)C(C)CC (centres undefined)
inactive: [1] | [2] | [3] | [4] | [5] | [6] | [7] | [8] | [9] | [10] | [11] | [12] | [13] | [14] | [15] | [16] | [20] | [19] | [17]

CC(C)CCCO
inactive: [1] | [2] | [3] | [4] | [5] | [6] | [7] | [8] | [9] | [10] | [11] | [12] | [13] | [14] | [15] | [20] | [17]

CC1(C)[C@H]2CC[C@](C)(C2)[C@H]1O
inactive: [1] | [2] | [3] | [4] | [5] | [6] | [7] | [8] | [9] | [10] | [11] | [12] | [13] | [14] | [15] | [16] | [20]

CC(C)CC(O)CC(C)C
inactive: [1] | [2] | [3] | [4] | [5] | [6] | [7] | [8] | [9] | [10] | [11] | [12] | [13] | [14] | [15] | [16] | [19] | [17]

O=c1[nH]cnc2c1ncn2[C@@H]1O[C@H](CO)[C@@H](O)[C@H]1O
inactive: [1] | [2] | [3] | [4] | [5] | [6] | [7] | [8] | [9] | [10] | [11] | [12] | [18] | [14] | [16] | [20] | [19] | [17]

NC/C=C/C(=O)O
inactive: [1] | [2] | [3] | [4] | [5] | [6] | [7] | [8] | [9] | [10] | [11] | [12] | [18] | [14] | [16] | [20] | [19] | [17]

ON(Cc1ccccc1)Cc1ccccc1
inactive: [1] | [2] | [3] | [4] | [5] | [6] | [7] | [8] | [9] | [10] | [11] | [18] | [13] | [14] | [15] | [16] | [20] | [17]

NC(=O)c1ccc([N+](=O)[O-])cc1Cl
inactive: [1] | [2] | [3] | [4] | [5] | [6] | [7] | [8] | [9] | [10] | [12] | [18] | [13] | [14] | [15] | [16] | [20] | [19] | [17]

NCCC(O)(P(=O)(O)O)P(=O)(O)O
inactive: [1] | [2] | [3] | [4] | [5] | [6] | [7] | [8] | [9] | [10] | [11] | [13] | [14] | [15] | [20] | [19] | [17]

CCOC(=O)CN1CCCC1=O
inactive: [1] | [2] | [3] | [4] | [5] | [6] | [7] | [8] | [9] | [10] | [11] | [13] | [14] | [15] | [16] | [20] | [19] | [17]

O=C[C@H](O)[C@H](O)[C@H](O)CO
inactive: [1] | [2] | [3] | [4] | [5] | [6] | [7] | [8] | [9] | [10] | [12] | [18] | [13] | [14] | [15] | [16] | [20] | [19] | [17]

CCCCCCCCCCCCI
inactive: [1] | [2] | [3] | [4] | [5] | [6] | [7] | [8] | [9] | [10] | [12] | [18] | [13] | [14] | [15] | [16] | [20] | [17]

CC(=O)N1CCN(c2ccc(O)cc2)CC1
inactive: [1] | [2] | [3] | [4] | [5] | [6] | [7] | [8] | [9] | [10] | [11] | [18] | [13] | [14] | [15] | [16] | [19] | [17]

CCOC(=O)[C@H](CCc1ccccc1)N[C@@H](C)C(=O)N1Cc2ccccc2C[C@H]1C(=O)O
inactive: [1] | [2] | [3] | [4] | [5] | [6] | [7] | [8] | [9] | [10] | [11] | [15] | [16] | [20] | [19] | [17]

CO[C@@]1(NC(=O)CSC[C@@H](N)C(=O)O)C(=O)N2C(C(=O)O)=C(CSc3nnnn3C)CS[C@@H]21
inactive: [1] | [2] | [3] | [4] | [5] | [6] | [7] | [8] | [9] | [10] | [12] | [18] | [13] | [14] | [15] | [16] | [20] | [19] | [17]

Reference: PubChem BioAssay (Tox21)
